The results in this text go back to PubChem BioAssay (NCI).

The nature of assay [1]: NCI Yeast Anticancer Drug Screen. Data for the rad50 strain (AID 155).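 Also: 0% = growth of vehicle-only cultures of the same strain.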 The following applies: S. cerevisiae rad50 strain growth inhibition; at 50.0 µM; hits give high values. The procedure, abridged: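 Genetically altered yeast (DNA repair pathway); compound treatment; growth inhibition vs vehicle ctrl.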
The nature of assay [2]: NCI Yeast Anticancer Drug Screen. Data for the mec2-1 strain (AID 157). The following applies: S. cerevisiae mec2-1 strain, at 50.0 µM, hits give high values. The procedure, abridged:
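mec2-1 yeast strain, carrying an alteration in DNA damage repair or cell cycle control, was exposed to compounds; growth inhibition was measured relative to vehicle-treated controls.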

Assay [3] can be described thus: NCI Yeast Anticancer Drug Screen. Data for the sgs1 mgt1 strain (AID 161).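 Also: 0% = growth of cultures given vehicle only.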 Conditions: S. cerevisiae sgs1 mgt1 strain, at 50.0 µM, hits give high values. Summed up: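 This yeast growth screen uses a strain with defined DNA-repair lesions; compound-treated growth is compared with vehicle-treated growth.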
A short description of assay [4]: NCI Yeast Anticancer Drug Screen. Data for the cln2 rad14 strain (AID 165).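 Also: 0% = growth equal to vehicle treated cultures.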 Conditions: S. cerevisiae cln2 rad14 strain, at 50.0 µM, hits give high values. Summed up: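 Yeast carrying cln2 and rad14 alterations (cell cycle control and DNA damage repair) were exposed to compounds. Growth inhibition was measured against vehicle-treated controls.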
Assay [5] can be described thus: NCI Yeast Anticancer Drug Screen. Data for the bub3 strain (AID 167). Conditions: S. cerevisiae bub3 mutant strain, at 50.0 µM, hits give high values. The procedure, abridged: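 Yeast carrying a defined mutation is treated with each compound, and growth is compared with that of vehicle-exposed cells to give inhibition.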
Assay [6] is described as follows: NCI Yeast Anticancer Drug Screen. Data for the mlh1 rad18 strain (AID 175). Conditions: S. cerevisiae mlh1 rad18 strain growth inhibition; at 50.0 µM; hits give high values. The procedure, abridged:
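Growth inhibition of the yeast strain was measured after compound exposure and expressed relative to vehicle-treated controls. The strain carries defined defects in DNA damage repair.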

The panel holds about 79,000 compounds, 15% with a hit somewhere; the sample as a whole holds those more often. Values without a mark were called inactive. Active and inactive are the calls of the source. Rule as the data show it: active = growth inhibition above about 70%; inactive = the rest.

For `CN(CCC#N)c1ccc(C=C(C#N)C#N)cc1`, the growth inhibition in assay [1] was 7.25%; in assay [2], 11.3%; in assay [3] it was 7.65%; in assay [4], 8.05%; in assay [5] it was 24.7%; in assay [6] it was 5.65%.
Consider `COc1cc(C=C2C(=O)NC(=S)NC2=O)cc(OC)c1OC`, for which the growth inhibition was 5.05% in assay [1]; -15.9% in assay [2]; 3.35% in assay [3]; 18.6% in assay [4]; -1.35% in assay [5]; -0.95% in assay [6].
Take `Cn1cc([N+](=O)[O-])c([N+](=O)[O-])c1`: the growth inhibition was -3.8% in assay [1]; 2.5% in assay [2]; -11.6% in assay [3]; -74.8% in assay [4]; -6.3% in assay [5]; 0.85% in assay [6].
As to `O=C1C(Br)=CC2(C=C1Br)CCN=c1c(O)c3c(c(O)c12)=NC=N3`, the growth inhibition was 27.3% in assay [1]; 15.7% in assay [2]; 20.5% in assay [3]; 19.1% in assay [4]; 12.7% in assay [5]; -9.4% in assay [6].
Turning to `O=[N+]([O-])c1ccc(P(=O)(O)O)cc1`, the growth inhibition in assay [1] was -7.5%; in assay [2] it was -27.7%; in assay [3] it was 0.3%; in assay [4], -22.4%; in assay [5], 2.85%; in assay [6], 10.4%.
For the molecule `O=c1sc2ccccc2n1CC1CS1` (stereo not given), the growth inhibition in assay [1] is 22.4%; in assay [2], -10.1%; in assay [3] it was -8.75%; in assay [4] it was 5.25%; in assay [5] it was -27.1%; in assay [6], -0.25%.
On to `Cc1ccccc1.[C-]#[O+].[C-]#[O+].[C-]#[O+].[W]`, for which the growth inhibition in assay [1] was -11.5%; in assay [2], -1.2%; in assay [3], 2%; in assay [4], 28.2%; in assay [5] it was 24.9%; in assay [6], -8.05%.
As for `CC(=O)OC1CCC2(C)C(CC(=O)C3C2CCC2(C)C(OC(C)=O)CCC32)C1` (stereo not given), the growth inhibition in assay [1] was 7.35%; in assay [2], 7.35%; in assay [3], 1.5%; in assay [4], 15.8%; in assay [5], -4.2%; in assay [6] it was 2.15%.
As to `O=c1[nH]c2ccc([As](O)O)cc2[nH]1`, the growth inhibition was -14.8% in assay [1]; -14.9% in assay [2]; -4.9% in assay [3]; -17.8% in assay [4]; -8.25% in assay [5]; 0.75% in assay [6].
In the case of `c1ccc(C[N+]23CN4CN(CN(C4)C2)C3)cc1`, the growth inhibition in assay [1] is 9.5%; in assay [2], -20%; in assay [3] it was -7.6%; in assay [4], 8.65%; in assay [5], -18.2%; in assay [6] it was -6.5%.
Consider `Cc1ccc(OP(=O)(Oc2ccc(C)cc2)Oc2ccc(C)cc2)cc1.Cc1ccc(OP(=O)(Oc2ccc(C)cc2)Oc2ccc(C)cc2)cc1.Cc1ccc(OP(=O)(Oc2ccc(C)cc2)Oc2ccc(C)cc2)cc1.Cc1ccc(OP(=O)(Oc2ccc(C)cc2)Oc2ccc(C)cc2)cc1.[Nd+3].[O-][Cl+3]([O-])([O-])O`, for which the growth inhibition in assay [1] is 34.4%; in assay [2], 23.7%; in assay [3], 37.8%; in assay [4], 27%; in assay [5], 52.8%; in assay [6], 25.7%.
On to `COc1cc2c(cc1OC)C13CCN4C=C5CCOC6CC(=O)N2C1C6C5CC43` (stereo not given), for which the growth inhibition in assay [1] is -25.4%; in assay [2], -8.7%; in assay [3], -12.7%; in assay [4] it was 1.75%; in assay [5], -60%; in assay [6] it was 16.8%.
Regarding `OC1CCN(C2(c3ccccc3)CCCCC2)CC1`, the growth inhibition was -13.9% in assay [1]; 1.45% in assay [2]; -1.85% in assay [3]; -4.25% in assay [4]; -6.1% in assay [5]; 0.15% in assay [6].
On to `NCC(Cc1ccccc1)P(=O)(O)O` (stereo not given), for which the growth inhibition in assay [1] was -23.8%; in assay [2], -28.6%; in assay [3], -26.4%; in assay [4], -42.3%; in assay [5], -28.1%; in assay [6] it was -22.8%.
As to `CO/C(=N/N1CC1C(F)(F)F)c1ccncc1` (stereo not given), the growth inhibition in assay [1] is -34.8%; in assay [2], 19.2%; in assay [3] it was -51.9%; in assay [4], 11.8%; in assay [5] it was 1.65%; in assay [6], 8%.
Regarding `c1cc2c(cc1NC1=NCCO1)CCC2`, the growth inhibition in assay [1] was 3.65%; in assay [2] it was 4.65%; in assay [3], 2.75%; in assay [4], -31.6%; in assay [5], 8.6%; in assay [6], -0.65%.
Consider `OCC(Br)CBr` (stereo not given), for which the growth inhibition in assay [1] was 40.9%; in assay [2] it was 0.35%; in assay [3], -3.6%; in assay [4], -62.6%; in assay [5], -11.7%; in assay [6] it was -4.5%.
For `CC1=CC2OC3CC4OC(=O)/C=C/C=C/C(C(C)O)OCC/C(C)=C/C(=O)OCC2(CC1)C4(C)C31CO1` (stereo not given), the growth inhibition in assay [1] was 92% (active); in assay [2], 94.1% (active); in assay [3], 93.3% (active); in assay [4] it was 92.2% (active); in assay [5] it was 92.6% (active); in assay [6] it was 90.7% (active).
In the case of `Cc1cc(C)c(C(=O)O)c(C)c1.[Hg]`, the growth inhibition in assay [1] is 99.6% (active); in assay [2], 99.8% (active); in assay [3], 99.7% (active); in assay [4], 99.5% (active); in assay [5] it was 99.7% (active); in assay [6], 99.7% (active).
`C=C1OC(OC)CC(N=[N+]=[N-])C1O` (stereo not given): the growth inhibition in assay [1] was -14.1%; in assay [2] it was -2.9%; in assay [3], -6.4%; in assay [4] it was -5.3%; in assay [5] it was 2.45%; in assay [6], -15.6%.
